CF NFkB block = inhibitors of cystic fibrosis induced NF-kB; inhibition, % at 5 µM; actives 0.86% (n = 360,000); KKLEB NF-kB-GFP reporter, PAF-induced, GFP fluorescence overnight;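 active means at least 50% inhibition at 5 µM, scaled per plate between neutral and stimulator controls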;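 further: PAF is a Pseudomonas aeruginosa culture filtrate used as stimulus; plate controls were PAF-stimulated DMSO wells for no effect and unstimulated DMSO wells for full effect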
MITF TRPM1 inh = inhibitors of MITF-driven TRPM1 promoter in melanoma cells; SK-MEL-5 TRPM1 promoter luciferase, 24 h; inhibition, % at 12.5 µM; AID 488899; actives 0.83% (n = 330,000);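 active means mean inhibition across replicates of 60% or more, whatever share of single replicates reaches that level; inconclusive means some that reach 60%, reason not given; inactive means mean inhibition across replicates below 60%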
HIF-2a inh = inhibitors of HIF-2a | 786-0 RCC cells HIF-2a reporter, luciferase luminescence, overnight | inhibition, % at 18.8 µM | actives 0.72% (n = 360,000);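 active means inhibition of the luminescence signal of 40% or more relative to plate controls, in a single-dose primary screen at 18.75 µM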
KKLEB tox = CF airway cell cytotoxicity counter-screen; activity change (cytotoxicity), % at 5 µM; actives 0.36% (n = 360,000); KKLEB CF airway cells viability, ATPlite luminescence, overnight; stronger effect = lower value; cells stimulated with P. aeruginosa culture filtrate;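 active means corrected activity change at or below -50% at 5 µM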
CHOP inhibitor = CHOP inhibition in unfolded protein response | CHO-K1 CHOP-promoter luciferase, tunicamycin-induced, 15-18 h | inhibition, % at 10 µM | actives 3.8% (n = 220,000) | AID 2732;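 active means compounds that reduced the stress-induced luciferase reporter signal by more than about 70% of percent inhibition, limit read from the data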;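 further: 0% = tunicamycin plus vehicle and 100% = wells without tunicamycin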
Peg3 prom inh = inhibitors of Peg3 promoter | actives 1.7% (n = 360,000) | AID 588405 | inhibition, % at 20 µM | HeLa PEG-Prom luciferase reporter, luminescence, overnight;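 active means inhibition of at least 50% at 20 µM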
Mdm2 MdmX conf = confirmation of inhibitors of human Mdm2/MdmX interaction, set 2. shares compounds with HIF-2a inh. SaOS-2 split-luciferase Mdm2/MdmX complementation, luminescence. inhibition, % at 8 µM. actives 99% (n = 740);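 active means mean inhibition of the luminescence signal across two replicates at or above 26 percent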
Target sequence (O15151 whole entry, looked up): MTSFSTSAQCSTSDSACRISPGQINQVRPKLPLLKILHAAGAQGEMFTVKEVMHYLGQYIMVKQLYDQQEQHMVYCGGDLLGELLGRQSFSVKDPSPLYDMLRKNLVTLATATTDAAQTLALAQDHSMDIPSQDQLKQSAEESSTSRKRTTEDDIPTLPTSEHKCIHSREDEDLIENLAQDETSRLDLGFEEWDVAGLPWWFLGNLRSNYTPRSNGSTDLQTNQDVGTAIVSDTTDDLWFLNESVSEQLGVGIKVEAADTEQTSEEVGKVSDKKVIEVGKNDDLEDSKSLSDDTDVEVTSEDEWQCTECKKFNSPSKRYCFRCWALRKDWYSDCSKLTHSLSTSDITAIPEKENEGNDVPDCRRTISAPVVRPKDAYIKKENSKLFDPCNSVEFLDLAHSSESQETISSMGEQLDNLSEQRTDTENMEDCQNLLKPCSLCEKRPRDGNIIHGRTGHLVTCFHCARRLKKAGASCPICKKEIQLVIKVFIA
Target sequence (Q00987 whole entry, looked up): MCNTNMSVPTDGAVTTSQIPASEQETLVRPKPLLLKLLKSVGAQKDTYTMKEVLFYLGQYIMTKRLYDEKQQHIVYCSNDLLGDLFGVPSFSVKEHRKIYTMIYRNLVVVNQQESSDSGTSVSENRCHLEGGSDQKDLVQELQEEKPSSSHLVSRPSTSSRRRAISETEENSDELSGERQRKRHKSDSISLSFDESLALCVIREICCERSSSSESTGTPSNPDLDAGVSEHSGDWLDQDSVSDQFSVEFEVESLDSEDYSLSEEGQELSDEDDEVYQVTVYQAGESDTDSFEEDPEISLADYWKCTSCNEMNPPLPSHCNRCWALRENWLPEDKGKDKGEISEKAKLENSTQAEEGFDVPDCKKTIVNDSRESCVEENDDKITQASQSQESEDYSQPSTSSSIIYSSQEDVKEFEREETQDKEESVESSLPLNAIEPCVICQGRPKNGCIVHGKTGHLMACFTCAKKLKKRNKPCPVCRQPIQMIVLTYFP
HIF-2a inh conf = HIF-2a inhibition, single concentration confirmation; shares compounds with HIF-2a inh; 786-0 RCC cells, HIF-2a luciferase reporter luminescence, overnight; inhibition, % at 18.8 µM; actives 56% (n = 1,800);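 active means mean inhibition across four replicates of at least 40 percent at the single tested concentration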
HIF-1a counter = inhibits HIF-1a reporter, a counter-screen for HIF-2a inhibitors; shares compounds with HIF-2a inh; MiaPaCa-2 HIF-1a luciferase reporter, desferoxamine, overnight; inhibition, % at 18.8 µM; actives 72% (n = 1,800); AID 651589;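 active means mean inhibition of the reporter signal across four replicates at the single tested dose of 50% or more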
Starred values were filed as active, the others as inactive; ? = inconclusive; / = no result given. A selection: hits, their analogues and other compounds. The true share with any hit is near 4.3%.

SMILES | CF NFkB block | MITF TRPM1 inh | HIF-2a inh | KKLEB tox | CHOP inhibitor | Peg3 prom inh | HIF-2a inh conf | HIF-1a counter | others
CCC(C)(C)c1ccc(OCCCC[n+]2ccccc2)c(C(C)(C)CC)c1 | 62.5* | 99.9* | 25.1 | -50.4* | -2.9 | 92.8* | / | / | Mdm2 MdmX conf=103.0*
COc1cc(CN2CCN(C(C)C)C(CCO)C2)ccc1OCc1ccccc1 (stereo not given) | -18.5 | -17.5 | -60.2 | 3.7 | 4.4 | -43.9 | / | /
O=C(NC1CCCc2ccccc21)c1cccc(F)c1 (stereo not given) | 5.9 | -5.5 | 19.4 | -4.4 | / | 3.4 | / | /
Cc1ccc2c(C(=O)CCl)c(C)[nH]c2c1 | 78.4* | 69.0* | -0.2 | -31.8 | -219.8 | 50.0 | / | / | Mdm2 MdmX conf=103.2*
Cc1ccc(N2CC(C(=O)NCCN3CCOCC3)CC2=O)cc1C (stereo not given) | -13.5 | 7.3 | 4.1 | 7.1 | / | 7.9 | / | /
O=C(O)CCCCCCCCCCC1CCC(O)C1O (stereo not given) | 12.3 | 26.1 | 54.3* | -6.4 | / | 12.1 | 75.4* | 51.7*
Clc1ccc(-c2noc3c2-c2nc(Cc4cccc5ccccc45)sc2CC3)cc1 | -25.2 | / | -3.3 | -3.2 | / | 6.6 | / | /
COc1ccc(-n2nc3c(N4CCC(C(=O)NC5CCCCC5)CC4)nnc(C)c3c2C)cc1 | -6.9 | 51.4 | 65.3* | 4.4 | / | 71.2* | 5.4 | 60.1*
CC1=C(C(=O)N(C(C)C)C(C)C)CC(CC(=O)NCc2cccs2)C(=O)N1CCC1=CCCCC1 (stereo not given) | 1.8 | / | -3.7 | 2.8 | / | 16.4 | / | /
Cc1cc(S(=O)(=O)c2ccc([N+](=O)[O-])cn2)ccc1Br | 91.0* | 90.0* | 93.2* | -73.1* | / | 107.3* | 22.5 | 88.7*
CCCCCOc1ccc(/C=c2\sc3nc(=O)c(-c4ccccc4)nn3c2=O)cc1OC | -33.2 | -8.3 | 7.7 | 9.1 | 43.4 | 5.0 | / | /
CCCCCc1ccc(OCCCC[n+]2ccc(C)cc2)c(CCCCC)c1 | 74.9* | 100.6* | 10.6 | -66.8* | 74.6* | 99.7* | / | / | Mdm2 MdmX conf=103.2*
Cc1ccc(S(=O)(=O)N2CCC(C(=O)OCC(=O)N3CCC(C)CC3)CC2)cc1C | -5.5 | -0.5 | 12.7 | -14.2 | / | -0.9 | / | /
COc1cccc(N(C(=O)CCl)C(C(=O)NCCc2ccccc2)c2cccs2)c1 (stereo not given) | 93.9* | 88.5* | 93.1* | -89.8* | -2.9 | 109.3* | 98.0* | 107.2*
Cc1ccc(-n2nc3c(N4CCC(C(=O)NCCc5ccccc5C)CC4)nnc(C)c3c2C)cc1 | 18.7 | 93.6* | 49.2* | -0.1 | / | 58.3* | -5.0 | 46.3
CO[C@@]12[C@H](COC(N)=O)C3=C(C(=O)C(C)=C(N)C3=O)N1C[C@@H]1N[C@@H]12 | 17.4 | 3.7 | -5.5 | -1.0 | / | -8.3 | / | /
Cc1cc(C)n2c(=O)[nH]nc2c1 | 0.0 | -8.6 | 9.6 | -2.5 | / | 0.4 | / | /
Cc1ccc(C)c(S(=O)(=O)/N=C2\C=C(NS(=O)(=O)c3ccccc3)C(=O)c3ccccc32)c1 | 32.5 | 9.0 | 4.5 | 3.2 | / | 32.2 | / | /
CCN(Cc1ccccc1)c1ccc(/C=N/N=C(N)N)cc1 | 35.1 | 64.5* | 93.5* | -18.2 | 77.4* | 108.0* | 3.2 | 107.6* | Mdm2 MdmX conf=103.2*
CCOC(=O)C1=C(C)NC2=C(C(=O)CC(c3cccs3)C2)C1c1cccs1 (stereo not given) | 15.8 | ? | 46.4* | -5.9 | 23.6 | 20.3 | 52.1* | 63.3*
C=C[C@@H]1c2ccccc2N(S(=O)(=O)c2ccc(C)cc2)[C@H](c2ccc(C(=O)OC)cc2)C1(C#N)C#N | 5.2 | 5.4 | 5.9 | -0.8 | / | 17.0 | / | /
O=c1oc(-c2ccccc2)cc(Cl)c1Cl | 74.0* | 45.6 | 41.8* | -103.0* | / | 108.7* | 27.2 | 106.8*
Cc1nn(C)c(C)c1CN(C)C(=O)c1cnn2c1NC(c1ccccc1)CC2C(F)(F)F (stereo not given) | 12.6 | 18.4 | 42.8* | -4.1 | 28.8 | 35.2 | 27.7 | 9.2
CN1C2=C(C#N)C(c3ccccc3)(C(F)(F)F)NC(=O)N2c2ccccc21 (stereo not given) | 13.9 | -2.7 | 22.8 | -0.7 | 9.6 | 14.9 | / | /
O=C(CCl)N1N=C(c2cccs2)CC1c1ccco1 (stereo not given) | 15.9 | 35.3 | 18.6 | -18.0 | 105.6* | 40.8 | / | / | Mdm2 MdmX conf=103.2*
SMILES | CF NFkB block | MITF TRPM1 inh | HIF-2a inh | KKLEB tox | CHOP inhibitor | Peg3 prom inh | HIF-2a inh conf | HIF-1a counter | others
CCN(C(=O)c1cc2c(=O)[nH]c3ccc(C)cc3c2s1)c1ccccc1F | -3.9 | 0.0 | 8.4 | 6.7 | -36.4 | 10.3 | / | /
COc1cc(/C=C/C(=O)c2ccc3c(c2)OCCO3)cc(Br)c1OCC(=O)N(C)C | 3.6 | 92.7* | 93.2* | -0.5 | / | 107.0* | 91.5* | 101.8* | Mdm2 MdmX conf=101.5*
COc1cccc(/C=N/Nc2cc(-n3nc(C)cc3-c3ccccc3)ncn2)c1O | 47.9 | 27.5 | 15.7 | -19.3 | 91.9* | 52.5* | / | / | Mdm2 MdmX conf=90.7*
Cc1ccc(-n2sc3cc(F)ccc3c2=O)c(C)c1 | 27.3 | / | -31.8 | 5.6 | / | 28.1 | / | /
Cc1onc(-c2ccccc2)c1C(=O)N=C(N)c1ccc(C(F)(F)F)cc1 | 5.5 | 2.7 | 9.8 | -3.7 | -16.2 | 21.0 | / | /
O=C(Cc1ccccc1)Nc1nc(=O)c2ccccc2s1 | -5.2 | -14.2 | -35.5 | 1.4 | 20.0 | -5.5 | / | /
Nc1nc(=S)c2ncn(C3CCCC3)c2[nH]1 | -2.3 | 15.6 | -2.9 | -12.5 | 20.3 | -1.1 | / | /
COc1ccc(-n2nc3c(N4CCC(C(=O)NCc5ccccc5C)CC4)nnc(C)c3c2C)cc1 | 35.7 | 85.1* | 90.6* | -29.4 | / | 103.5* | 64.7* | 96.4* | Mdm2 MdmX conf=102.7*
CCOC(=O)c1c2c(n(C)c1C)C(=O)C(=O)c1ccc(Br)cc1-2 | 97.3* | 86.9* | 11.5 | -78.4* | / | 101.0* | / | / | Mdm2 MdmX conf=97.5*
O=C(NC1CCCCC1)N1CCNCC1 | 6.9 | 3.6 | 12.8 | -1.9 | / | 5.5 | / | /
O=C1OCCC1Sc1nc2cc(Cl)ccc2n1Cc1ccccc1 (stereo not given) | 8.6 | 1.1 | 50.8* | -4.2 | 37.1 | 9.7 | 3.6 | 7.9
COc1ccc(N(C(=O)CCl)C(C(=O)NCCc2ccccc2)c2cccs2)cc1Cl (stereo not given) | 89.3* | 85.6* | 94.8* | -104.2* | 109.7* | 102.1* | 99.1* | 102.9*
CCC(=O)OCCNc1cc(Sc2nc3ccccc3[nH]2)c2nonc2c1[N+](=O)[O-] | 81.6* | 72.2* | 86.4* | -95.0* | 109.3* | 92.1* | 83.5* | 83.8*
CCCC(=O)OCCNc1cc(Sc2nccn2C)c2nonc2c1[N+](=O)[O-] | 47.7 | 101.0* | 86.7* | -1.0 | 108.4* | 110.4* | 81.8* | 103.8*

High-throughput results deposited in PubChem BioAssay by several laboratories.
